Measurements reported in PubChem BioAssay.
Calls of active or inactive are those of the source. Unless noted, no rule for the calls is given here.

Legend:
[1] = compound effects on lung adenocarcinoma cell viability – A549, calcein-AM fluorescence, 48 h, basal, profiling panel (AID 1162); details: higher = more signal; also: test concentration not given here
[2] = compound effects on differentiated 3T3-L1 adipocyte viability – cell-based, 3T3-L1 adipocytes, calcein-AM fluorescence, 48 h, basal, profiling panel (AID 1163); details: 3T3-L1 adipocytes viability, higher = more signal; also: test concentration not given here
[3] = compound effects on hepatocellular carcinoma cell viability – HepG2, calcein-AM fluorescence, 48 h, basal, profiling panel (AID 1164); details: higher = more signal; also: test concentration not given here
[4] = compound effects on multiple myeloma cell viability – MM1S, calcein-AM fluorescence, 48 h, basal, profiling panel (AID 1165); details: higher = more signal;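 also: viability of MM1S multiple myeloma cells under basal unstimulated conditions; test concentration not given here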
[5] = calcein-AM signal in unstimulated myeloma cells – cell-based, calcein-AM fluorescence, 48 h, PK04 Diversity Set, profiling panel (AID 1166); details: RPMI8226 myeloma viability, higher = more signal;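 also: cells grown under basal conditions without added stimulus; test concentration not given here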
[6] = JC-1 mitochondrial signal, unstimulated HepG2 cells – cell-based, JC-1 fluorescence, 24 h, 100 nL compound, profiling panel (AID 1167); details: HepG2 mitochondrial potential, higher = more signal; also: test concentration not given here
[7] = JC-1 mitochondrial signal, unstimulated adipocytes – cell-based, JC-1 fluorescence, 3T3-L1 adipocytes, 24 h, 100 nL compound, profiling panel (AID 1168); details: JC-1 mitochondrial fluorescence, higher = more signal, called active from +8 up or from −8 down; also: test concentration not given here
[8] = JC-1 mitochondrial signal, unstimulated myeloma cells – cell-based, JC-1 fluorescence, RPMI8226, 24 h, 100 nL compound, profiling panel (AID 1169); details: JC-1 mitochondrial potential fluorescence, higher = more signal; also: test concentration not given here
[9] = JC-1 mitochondrial signal, unstimulated MM1S myeloma – cell-based, JC-1 fluorescence, 24 h, 100 nL compound, profiling panel (AID 1170); details: MM1S mitochondrial potential, higher = more signal; also: test concentration not given here
[10] = resazurin metabolic signal in A549 cells – cell-based, resazurin fluorescence, 24 h, PK04 Diversity Set, profiling panel (AID 1171); details: A549 viability, higher = more signal, called active from +8 up or from −8 down; also: test concentration not given here
[11] = resazurin metabolic signal in HepG2 cells – cell-based, resazurin fluorescence, 24 h, PK04 Diversity Set, profiling panel (AID 1172); details: HepG2 viability, higher = more signal; also: test concentration not given here
[12] = budding yeast growth changes without added modifier – OD600, strain BY4716, 24 h, basal condition, primary screen (AID 1173); details: S. cerevisiae BY4716 growth, OD600, 24 h; higher = more signal, called active from +8 up or from −8 down
[13] = viability profiling in MM1S myeloma cells – cell-based, resazurin fluorescence, basal, 24 h, PK04 Diversity Set, profiling panel (AID 1174); details: higher = more signal, called active from +8 up or from −8 down; also: test concentration not given here
[14] = target: Dihydroorotate dehydrogenase (quinone), mitochondrial (Plasmodium falciparum (isolate 3D7)) (UniProt Q08210); assay: inhibition of P. falciparum DHODH – biochemical, C-terminal His tag, absorbance 600 nm, primary screen (AID 1175); details: PfDHODH enzyme, DCIP absorbance 600 nm; higher = more signal, called active from +8 up or from −8 down;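 also: recombinant parasite enzyme with a five histidine tag at its C terminus; test concentration not given here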
[15] = inhibition of PAO1 biofilm formation – strain PAO1, LB-PBS medium, absorbance 600 nm, primary screen (AID 1176); also: test concentration not given here; details: P. aeruginosa PAO1 growth/biofilm, A600, 12 h; higher = more signal
[16] = growth modulation of vineyard yeast isolate – strain RM11-1a, OD600, basal, 24 h, primary screen (AID 1177);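 also: cultures grown under basal conditions with no added stressor; test concentration not given here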; details: S. cerevisiae RM11-1a growth, OD600, 24 h; higher = more signal, called active from +8 up or from −8 down
[17] = growth of efflux-deficient E. coli DRC39 – strain DRC39, OD650, 24 h, E. coli filamentation inducers, primary screen (AID 1178);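 also: growth measured as culture turbidity by optical density at 650 nm; test concentration not given here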; details: E. coli DRC39 acrAB, higher = more signal, called active from +8 up or from −8 down
[18] = growth of efflux-deficient E. coli DRC39 – strain DRC39, OD650, 48 h, E. coli filamentation inducers, primary screen (AID 1179);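 also: screen aims at cell division blockers that make cells filament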; details: E. coli DRC39 delta-acrAB growth, higher = more signal, called active from +8 up or from −8 down
[19] = viability profiling in RPMI8226 myeloma cells – cell-based, resazurin fluorescence, basal, 24 h, PK04 Diversity Set, profiling panel (AID 1180); details: higher = more signal;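 also: RPMI8826 multiple myeloma cell line at 5000 cells per well; test concentration not given here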
[20] = target: E3 ubiquitin-protein ligase XIAP (Homo sapiens) (UniProt P98170); assay: small molecules binding XIAP protein – biophysical, small-molecule microarray, fluorescence 635 nm, primary screen (AID 1181); details: higher = more signal;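 also: score merges 667 nm emission and signal to noise over triplicate slides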
Sequence of E3 ubiquitin-protein ligase XIAP (Homo sapiens) (P98170 whole entry, looked up): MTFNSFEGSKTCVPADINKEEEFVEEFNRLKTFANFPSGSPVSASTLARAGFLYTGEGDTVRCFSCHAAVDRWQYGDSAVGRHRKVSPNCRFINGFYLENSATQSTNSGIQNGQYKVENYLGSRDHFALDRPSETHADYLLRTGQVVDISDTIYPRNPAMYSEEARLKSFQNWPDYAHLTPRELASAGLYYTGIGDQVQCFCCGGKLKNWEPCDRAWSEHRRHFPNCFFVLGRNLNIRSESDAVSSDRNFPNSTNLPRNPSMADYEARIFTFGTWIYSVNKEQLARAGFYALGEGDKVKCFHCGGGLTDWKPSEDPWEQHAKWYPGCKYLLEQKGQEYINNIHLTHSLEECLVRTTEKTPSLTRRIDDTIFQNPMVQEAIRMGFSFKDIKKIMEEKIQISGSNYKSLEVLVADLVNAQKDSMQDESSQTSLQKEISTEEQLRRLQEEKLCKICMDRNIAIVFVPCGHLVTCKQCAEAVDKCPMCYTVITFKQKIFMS

Sequence of Dihydroorotate dehydrogenase (quinone), mitochondrial (Plasmodium falciparum (isolate 3D7)) (Q08210 whole entry, looked up): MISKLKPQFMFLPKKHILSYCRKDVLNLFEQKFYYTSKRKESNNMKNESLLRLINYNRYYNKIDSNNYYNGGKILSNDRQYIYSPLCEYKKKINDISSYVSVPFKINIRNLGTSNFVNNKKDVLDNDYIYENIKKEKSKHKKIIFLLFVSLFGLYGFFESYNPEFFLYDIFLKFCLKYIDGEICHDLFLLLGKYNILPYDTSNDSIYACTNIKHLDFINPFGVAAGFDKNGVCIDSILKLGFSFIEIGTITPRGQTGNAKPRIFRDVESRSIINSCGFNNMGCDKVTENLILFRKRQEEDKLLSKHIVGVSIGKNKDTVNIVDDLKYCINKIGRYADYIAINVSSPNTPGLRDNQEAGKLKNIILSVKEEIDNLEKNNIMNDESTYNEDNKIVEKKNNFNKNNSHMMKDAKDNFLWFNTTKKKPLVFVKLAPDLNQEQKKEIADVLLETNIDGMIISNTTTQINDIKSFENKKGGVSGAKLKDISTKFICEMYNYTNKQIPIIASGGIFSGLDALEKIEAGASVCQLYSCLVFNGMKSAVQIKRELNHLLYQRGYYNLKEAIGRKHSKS

SMILES	z-score [1]	z-score [2]	z-score [3]	z-score [4]	z-score [5]	z-score [6]	z-score [7]	z-score [8]	z-score [9]	z-score [10]	z-score [11]	z-score [12]	z-score [13]	composite z-score [14]	z-score [15]	z-score [16]	z-score [17]	z-score [18]	z-score [19]	composite z-score [20]
COc1ccc([Si](C)(C)[C@H]2[C@H](CC(=O)N(CCO)Cc3ccccc3)O[C@@]3(C(=O)N(C)c4ccccc43)[C@@H]2C)cc1	-0.836	0.899	-1.12	-1.84	-3.42	-0.433	0.505 (inactive)	-0.965	-0.176	0.221 (inactive)	0.514	-1.42 (inactive)	-0.0262 (inactive)	-0.0113 (inactive)	0.72 (inactive)	0.11 (inactive)	0.681 (inactive)	0.455 (inactive)	0.216	0.001
COc1ccc([Si](C)(C)[C@@H]2[C@@H](CC(=O)N(CCO)Cc3ccccc3)O[C@]3(C(=O)N(Cc4cccc(N5CCC5=O)c4)c4ccccc43)[C@H]2C)cc1	-1.45	1.5	-2.2	-2.55	-4.06	0.952	-0.0485 (inactive)	-0.917	-0.523	-1.82 (inactive)	-1.51	0.328 (inactive)	-2.9 (inactive)	-0.645 (inactive)	0.708 (inactive)	1.32 (inactive)	0.882 (inactive)	-0.0661 (inactive)	-2.08	0.154
COC(=O)[C@@]1(Cc2ccccc2N=[N+]=[N-])N=C(c2ccc(OCCCO)cc2)O[C@H]1c1ccccc1CN=[N+]=[N-]	-2.82	0.128	-5.51	-3.55	-3.96	-1.98	1.69 (inactive)	-0.822	-2.91	-3.26 (inactive)	-4.57	1.16 (inactive)	-8.21 (active)	0.648 (inactive)	0.383 (inactive)	0.992 (inactive)	0.23 (inactive)	0.887 (inactive)	-7	0.264
CCCC=C(CCC)[C@@H](NS(=O)(=O)c1ccc(C(F)(F)F)cc1)c1ccc(-c2ccccc2)cc1	-0.91	-0.988	-0.396	-0.5	-2.65	0.285	0.33 (inactive)	0.342	-1.15	2.3 (inactive)	2.18	1.05 (inactive)	1.14 (inactive)	0.472 (inactive)	-1.16 (inactive)	1.41 (inactive)	0.0852 (inactive)	-0.839 (inactive)	0.719	0.0264
